CHO-K1 Ca PAM: nonselective calcium activators in parental CHO-K1 cells, primary screen, counter-screen for M1 PAM project, cell-based, Fluo-8 calcium fluorescence, full deck, 1536-well. ATP EC20; 0% at ATP EC20, 100% at ATP max. activation, % at 3 µM. 360,000 tested, 0.02% active. AID 602247, 2012;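 active = activation above the run cutoff, the mean activation of all test compounds plus 3 SD, cut at about 40% in these data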;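 also: peak over basal fluorescence ratio in a 140 s read after ATP addition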
M1 ag: human M1 muscarinic receptor agonists, primary screen, Fluo-8 calcium fluorescence, CHO-K1 cells, HTS | Muscarinic acetylcholine receptor M1 (Homo sapiens), P11229 | CHO-K1 hM1, agonist mode; 0% DMSO, 100% acetylcholine EC100 | activation, % at 3 µM | 360,000 tested, 0.33% active | AID 588814, 2011;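 active = activation above the run's mean compound activation plus 3 SD, cut at about 16% in these data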;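 also: peak over basal fluorescence ratio within a 140 s kinetic read after compound addition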
Target sequence (P11229 whole entry, looked up): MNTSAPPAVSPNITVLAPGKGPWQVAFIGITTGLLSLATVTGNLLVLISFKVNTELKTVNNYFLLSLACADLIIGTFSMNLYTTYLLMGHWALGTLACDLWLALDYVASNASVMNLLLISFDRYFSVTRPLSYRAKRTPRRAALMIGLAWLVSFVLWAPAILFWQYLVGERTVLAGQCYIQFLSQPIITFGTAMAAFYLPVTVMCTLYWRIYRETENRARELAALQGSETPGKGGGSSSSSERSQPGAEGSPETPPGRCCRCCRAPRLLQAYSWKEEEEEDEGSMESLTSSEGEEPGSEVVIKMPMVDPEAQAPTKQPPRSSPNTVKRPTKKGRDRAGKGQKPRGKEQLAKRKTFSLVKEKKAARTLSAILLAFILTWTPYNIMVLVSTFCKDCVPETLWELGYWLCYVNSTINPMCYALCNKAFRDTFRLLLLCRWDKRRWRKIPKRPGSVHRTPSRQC
M1 ag parental: counter-screen for M1 agonists: effect in parental CHO-K1 cells. Fluo-8 calcium fluorescence; scaled to maximal ATP response, vehicle zero. activation, % at 3 µM. 360,000 tested, 0.48% active; in the data active = activation above about 15%;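 also: untransfected CHO-K1 host cells lacking M1 receptor as counterscreen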
M1 antag: human M1 muscarinic receptor antagonists, primary screen, CHO-K1 cells, Fluo-8 calcium fluorescence, 1536-well. inhibition, % at 3 µM. 360,000 tested, 1.3% active. CHO-K1 hM1, ACh EC80 antagonist. Muscarinic acetylcholine receptor M1 (Homo sapiens), P11229;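 active = percent inhibition above its own plate's cutoff, namely the mean of that plate's compound wells plus 3 SD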;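 also: peak over basal fluorescence ratio during 140 s after agonist addition; 0% = ACh EC80 plus DMSO and 100% = DMSO alone without agonist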
M1 PAM: human M1 muscarinic receptor positive allosteric modulators, primary screen, CHO-K1 cells, Fluo-8 calcium fluorescence, 1536-well; 360,000 tested, 0.088% active; AID 588819, 2011; Muscarinic acetylcholine receptor M1 (Homo sapiens), P11229; activation, % at 3 µM; CHO-K1 hM1, ACh EC20; 0% = ACh EC20, 100% = maximal ACh; in the data active = activation above about 19%, passing the limit was not always enough
CHO-K1 Ca antag: counter-screen for M1 antagonists: effect in parental CHO-K1 cells; ATP-induced calcium, Fluo-8 fluorescence; inhibition, % at 3 µM; 360,000 tested, 0.6% active; AID 602250;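 active = inhibition above a per-plate cutoff, the plate's mean sample inhibition plus 3 SD, cut at about 24% in these data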;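 also: 0% = DMSO plus EC80 ATP and 100% = DMSO alone without ATP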
* = called active by the depositor. The list is not random: actives were taken first. Their share in the collection is about 2.3%.

SMILES	CHO-K1 Ca PAM	M1 ag	M1 ag parental	M1 antag	M1 PAM	CHO-K1 Ca antag
CCc1ccc(Nc2n[n+](-c3ccccc3)c(-c3ccc(N(CC)CC)cc3)s2)cc1	6	9	14	39*	-13	18
O=S(=O)(CCc1ccccc1)CS(=O)(=O)CCc1ccccc1	0	-1	1	-9	0	-12
S=C(NCc1ccc(Cl)cc1)Nc1ccccc1	10	-3	9	2	-8	1
O=C(c1cc(COc2ccc3ncccc3c2)on1)N1CCCC1	-14	6	11	8	2	4
C[C@@H]1ON(C)[C@H]2C[C@H]3c4[nH]c5ccccc5c4CCN3C(=O)[C@@H]12	1	-3	0	-4	1	-2
CCCCCCNCC(=O)N1CCC(Cc2ccccc2)CC1	-21	-11	3	31*	-26	3
Cn1c2ccccc2c2cc(C(=O)N3CCN(CCO)CC3)sc21	-6	-5	0	0	4	24*
Cc1nc2scc(C)n2c(=O)c1S(=O)(=O)NCCc1ccc(Cl)cc1	-4	-4	0	-5	2	13
Cc1ccc(NC(=O)c2ccccc2NS(=O)(=O)c2ccc(F)cc2)cc1S(=O)(=O)N1CCCCC1	-4	1	12	13	-6	26*
O[C@H]1C[C@H](c2ccccc2)N(Cc2cccs2)C[C@@H]1n1cc(-c2ccc(F)cc2)nn1	24	0	0	-7	3	-11
CCC(C)c1ccccc1N=Cc1ccc2c(c1)OCO2 (stereo unspecified)	25	-3	1	-10	10	-23
Nc1c(C(=O)NCC2CCCO2)c2nc3ccccc3nc2n1-c1ccccc1 (stereo unspecified)	7	3	5	28*	-16	0
O=C(Nc1ccc(Cl)c(Cl)c1)Nc1ccon1	-20	4	11	24*	-15	20
Cc1csc(SCC(=O)Nc2cc(S(=O)(=O)N(C)C)ccc2C)n1	-7	-1	0	5	-2	-4
CN(CC(=O)Nc1ccc(F)cc1)C(=O)COc1ncnc2ccccc12	18	0	6	101*	-26	-5
CC(=O)c1c(C)[nH]c(C(=O)COc2cc(C)ccc2C(C)C)c1C	-2	1	8	36*	-10	24
CCSc1nc2c(cnn2-c2ccccc2)c(=O)n1N	-12	-2	0	-6	-3	-1
COc1ccc(F)cc1S(=O)(=O)Nc1cccc(C(=O)O)c1	3	-4	0	2	2	-2
CCN(CC)C(=O)Cn1cnc2sc(C(=O)Nc3cc(OC)c(OC)c(OC)c3)c(C)c2c1=O	23	2	1	-1	6	-11
O=C(Nc1cccc(C(F)(F)F)c1)C1CCN(S(=O)(=O)c2ccc(N3CCCC3=O)cc2)CC1	2	2	16*	33	-8	22
O=C(CCCCCn1c(=S)[nH]c2cc3c(cc2c1=O)OCO3)N1CCN(Cc2ccccc2)CC1	-4	-5	2	19	-7	5
COc1ccc(-c2cc(C(=O)Nc3cccc(S(=O)(=O)NCc4ccco4)c3)c3ccccc3n2)cc1OC	-4	-1	7	41*	-13	-8
CCN(CC)CCCn1c(C)cc2c(c1=O)C(c1cc(OC)c(OC)cc1OC)C(C#N)=C(N)O2 (stereo unspecified)	18	-5	1	25	-11	-3
CCOC(=O)Cn1nc(C)c(NC(=O)COc2ccc(C)c(C)c2)c1C	22	-1	3	-10	5	-7
Cc1ccc2c(c1)NC(=O)C(CC(=O)O)O2 (stereo unspecified)	-8	-4	0	3	-3	26*
SMILES	CHO-K1 Ca PAM	M1 ag	M1 ag parental	M1 antag	M1 PAM	CHO-K1 Ca antag
C[N+]1(CC2COC3(CCCCC3)O2)CCCC1 (stereo unspecified)	1	-8	0	13	-15	-2
CC(C)[Si]1(C(C)C)OCC2OC(n3cnc4c(N)ncnc43)C(N)C2O[Si](C(C)C)(C(C)C)O1 (stereo unspecified)	23	3	1	-15	18	-14
CC(C)(OC(=O)c1ccc(C#N)cc1)c1cc2ccccc2c(=O)o1	-15	-6	-1	5	-5	-10
Cc1cc([N+](=O)[O-])nn1CCC(=O)Nc1nccs1	24	-6	1	-2	19	-4
NC(=O)C1CCN(c2ncc(C(F)(F)F)cc2Cl)CC1	22	-10	0	39*	-11	-9
C=CCOc1ccc(/C=C/C(=O)OCC(=O)Nc2c(C)n(C)n(-c3ccccc3)c2=O)cc1	-3	-2	1	-16	4	39*
Fc1ccccc1CN1CCCCCCC1	2	-12	0	5	-5	-16
COc1cc(F)ccc1-c1csc(C(NC(C)=O)c2cccc(F)c2)n1 (stereo unspecified)	9	-6	3	9	-3	5
CCN1CCCC(Sc2nc3c([nH]2)c(=S)n(C)c(=O)n3C)C1 (stereo unspecified)	5	-8	16*	-12	4	4
CC(C)c1cc(C(=O)OCC(=O)NC2CC2)c(O)c(C(C)C)c1	0	-6	0	-8	4	8
C=CCNc1nc2cc(-c3ccccc3OC)sc2c(=O)n1C	10	-4	0	-7	-1	-4
C/C(=N/NC(=O)CC1N=C(Cc2ccccc2)NNC1=O)c1cccnc1 (stereo unspecified)	29	-3	-1	-7	4	-8
CC1CN(C(=O)COC(=O)/C=C/c2ccccc2)CC(C)O1 (stereo unspecified)	-6	-1	0	29*	-14	4
CCOC(=O)c1sc2nc(NC(=O)C3CC3)sc2c1C	17	-1	1	-8	7	-7
CCc1nc2ccc(C(=O)N(C)CCCN(C)C)cn2c1N(C)CCCc1ccccc1	-11	-10	0	32*	-27	-8
COC(=O)CCCCCCCCCC[N+]1(C)CCCCC1	16	-14	0	64*	-27	-3
COc1cc(NC(=O)c2cc3cccc(OC)c3o2)cc(C(=O)Nc2cccc(C(F)(F)F)c2)c1	4	-2	1	14	-7	2
CCOc1ccc(OCCOCCNCCOC)cc1	-12	-8	0	-9	1	14
Cc1ccc(C)c(N2CCN(C(=O)CCNS(=O)(=O)c3ccc4c(c3)oc(=O)n4C)CC2)c1	-14	1	17*	14	-14	-2
Cc1cc(N2CCOCC2)nc(NCc2ccccc2)n1	-9	-3	16*	21	-23	4
CN(CC(=O)NCc1ccco1)C(=O)C1CC(=O)N(c2ccc3c(c2)OCCO3)C1 (stereo unspecified)	10	2	0	-21	28*	-17

Screening data from PubChem BioAssay.
